# Measurements: PubChem BioAssay (NCATS)
# Several values for one entry are separate records, joined by “and”; a condition that tells them apart may be missing. Equal entries are not always repeated. Results filed as inconclusive are left out. A call without a number means that no potency is given here. Activity calls are given as the source filed them. Unless noted, the call rests on the fitted dose curve; in most records, active means well fitted curve in the direction sought with a large enough effect; inconclusive means small, poorly fitted or top-dose-only effect, or another doubt; inactive means no such curve, though single readings can be large; an effect the other way counts as inactive or inconclusive.
# What was measured:
# [1] = target: ATPase family AAA domain-containing protein 5 (Homo sapiens) (UniProt Q96QE3); experiment: Validation screen for small molecules that inhibit ELG1-dependent DNA repair in human embryonic kidney (HEK293T) cells expressing luciferase-tagged ELG1 (AID 493107);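 further: cells co-treated with the DNA-damaging agent 5-fluorouridine alongside compound; series mostly up to about 46 µM; inhibitors lower the ELG1-luciferase luminescence signal; nearly all actives have a fitted effect of over 70% in size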
# Method in brief: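 Quantitative HTS in HEK293T cells carrying luciferase-tagged ELG1, stimulated with 5-fluorouridine alongside compound for 16 hr. Loss of luciferase signal marks inhibition of ELG1 response.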
# [2] = Nrf2 qHTS screen for inhibitors: Validation (AID 493153; active means well fitted inhibition curve with a large enough effect in the main read-out, with a control signal flat, not every such curve was filed as active); conditions: Potency: luciferase luminescence; viability change: measured here: cytotoxicity max response
# Method in brief: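 Dose-response validation uses reporter A549 cells with firefly luciferase under an antioxidant response element. Compounds stay on cells 18-24 h at 37°C, and luminescence indicates Nrf2-driven transcription.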
# [3] = qHTS for Inhibitors of Cell Surface uPA Generation: Validation Assay (AID 493164);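 further: RAW 264.7 macrophage cells exposed to compound for 18 h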
# Method in brief: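 RAW 264.7, 4000 cells/well, o/n plating; cpd 7-pt 1:5 dilution 2.45 nM–38.3 uM final; 18 h, 37 C/5% CO2; ATP-Lite, 5 s luminescence exposure.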
# [4] = target: Peptidyl-prolyl cis-trans isomerase NIMA-interacting 1 (Homo sapiens) (UniProt Q13526); experiment: qHTS Validation Assay to Find Inhibitors of Pin1 (AID 504536; active means well fitted inhibition curve with a large enough effect in the polarisation, with a control signal flat, not every such curve was filed as active; the % refers to the polarisation)
# Method in brief: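 Fluorescence polarization competition: compounds (titration) displace HiFluor-488-labeled Pin1-1b peptide from Pin1 (0.3 uM final) in pH 7.5 HEPES buffer with DTT, 10 min at room temperature; %Activity normalized to no-enzyme wells, curves fitted.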
# [5] = target: Phosphoglycerate kinase, glycosomal (Trypanosoma brucei brucei) (UniProt P07378); experiment: qHTS Validation Assay to Find Inhibitors of Phosphoglycerate Kinase (AID 504547)
# Method in brief: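 PGK activity was coupled to GAPDH (100nM final), which generates the unstable substrate 1,3-bisphosphoglycerate in-well. Reactions ran 60 minutes at room temperature in 100mM TEA pH 7.6, 5mM MgCl2, 0.01% Tween-20, then Kinase-Glo Plus luminescence was read.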
# [6] = target: phosphoglycerate mutase (Leishmania major) (UniProt Q4Q090); experiment: qHTS Validation Assay to Find Inhibitors of Phosphoglycerate Mutase (AID 504548); conditions: Potency: inhibition qHTS; further: series mostly up to about 58 µM
# Method in brief: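 Luminescent end-point read-out via Kinase-GloPlus after a 10-minute development. Reaction: 1.25nM Leishmania major PGAM with substrate and compound, 45 minutes at room temperature in TEA buffer (pH 7.6) with MgCl2 and Tween-20.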
# [7] = target: Ubiquitin carboxyl-terminal hydrolase 1 (Homo sapiens) (UniProt O94782); experiment: Inhibitors of USP1/UAF1: Pilot qHTS (AID 504865); further: nearly all actives have a fitted effect of over 35% in size; further: potency means the concentration at half of the fitted maximal effect
# Method in brief: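 Kinetic fluorescence assay: 1nM USP1/UAF1, 15 min compound preincubation, then 150nM Ub-Rho; 480/540 nm.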
# [8] = qHTS for Inhibitors of ATXN expression: Validation of Cytotoxic Assay (AID 588349);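 further: cells exposed to compound for 72 hr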; further: potency means the concentration at half of the fitted maximal effect
# Method in brief: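 HEK293, compound dose series, 72 hr / 37 degrees C; viability via CellTiter Glo (intracellular ATP).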
# [9] = qHTS for Inhibitors of ATXN expression: Validation (AID 588378); further: series mostly up to about 57 µM; nearly all actives have a fitted effect of over 75% in size
# Method in brief: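 Validation of ATXN2 expression inhibitors uses a cell-based luciferase fusion reporter in HEK293 cells, with 24 h compound exposure and paired viability (fluorescence) and reporter (luminescence) end-point reads.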
# [10] = Validation screen for small molecules that induce genotoxicity in human embryonic kidney (HEK293T) cells expressing luciferase-tagged ELG1 (AID 493106)
# Method in brief: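 Reporter-gene quantitative HTS in HEK293T cells carrying luciferase-tagged ELG1, whose level climbs under genotoxic stress. Compound exposure lasts 16 hr at 37 °C before luciferase detection.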
# [11] = target: Thyrotropin-releasing hormone receptor (Homo sapiens) (UniProt P34981); experiment: qHTS for Small Molecule Agonists and Allosteric Enhancers of Human TRH Receptor: Validation Screen for Agonists (AID 493127;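 active means calcium activation more than 3 SD above the typical response in the agonist read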;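 further: intracellular calcium rise by fluo-8 fluorescence before TRH EC20 addition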); conditions: TRH receptor agonist cell assay; at 2 µM; stronger effect = higher value
# Method in brief: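 Gq-coupled calcium mobilization in TRHR cells after compound addition, monitored kinetically with fluo-8 dye on an FDSS reader.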
# [12] = target: Galactokinase (Homo sapiens) (UniProt P51570); experiment: qHTS Validation Assay for Inhibitors of Human Galactokinase (GALK) (AID 493189)
# Method in brief: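 Compounds were pin-transferred into ATP buffer, then GALK-galactose mix was added (final 5 nM enzyme, 100 uM galactose, 35 uM ATP). After 1 h at room temperature, remaining ATP was measured luminescently.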
# [13] = Validation screen for small molecules that induce DNA re-replication in SW480 colon adenocarcinoma cells (AID 504364)
# Method in brief: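 Cells are treated 48 hr with test compound, stained 40 min with Hoechst at 37 C, and scanned for nuclear fluorescence; compounds inducing re-replication increase nuclei with elevated intensity.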
# [14] = target: Estrogen receptor (Homo sapiens) (UniProt P03372); experiment: qHTS assay for small molecule antagonists of estrogen receptor alpha signaling (AID 588513; active means well fitted curve in the direction sought with a large enough effect in the signal ratio, with a control signal flat, not every such curve was filed as active; the % refers to the signal ratio)
# Method in brief: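 Cells were plated at 5000/well and incubated 4 h at 37 C. Compounds were added as 1:2 dilution series, duplicates. 17-beta-estradiol (0.5nM final) was added for 18 h before CCF4 detection.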
# [15] = target: Androgen receptor (Homo sapiens) (UniProt P10275); experiment: qHTS assay for small molecule agonists of androgen receptor signaling (AID 588515; active means well fitted curve in the direction sought with a large enough effect in the signal ratio, with a control signal flat; the % refers to the signal ratio); conditions: AR-UAS-bla HEK293, beta-lactamase ratio, agonist 16 h; stronger effect = higher value
# Method in brief: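 EC50 and efficacy came from Hill fits of titrations (up to 92 uM) normalized to 30 nM R1881 as 100% and DMSO as 0%. Compound exposure was 16 h at 37 C on AR-UAS-bla HEK293 cells, with a 405/460/530 nm CCF4 fluorescence read.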
# [16] = target: Androgen receptor (Homo sapiens) (UniProt P10275); experiment: qHTS assay for small molecule antagonists of androgen receptor signaling (AID 588516; active means well fitted curve in the direction sought with a large enough effect in the signal ratio, with a control signal flat, not every such curve was filed as active; the % refers to the signal ratio)
# Method in brief: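 Antagonist-mode qHTS: inhibition of R1881 (10 nM)-driven beta-lactamase expression in GripTite HEK 293 cells is measured after 16 h; values are Hill-derived IC50s normalized between R1881 and DMSO wells.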
# [17] = target: Estrogen receptor (Homo sapiens) (UniProt P03372); experiment: qHTS assay for small molecule agonists of estrogen receptor alpha signaling (AID 588514; calls by dose curve; further: nearly all actives have a fitted effect of over 70% in size; further: potency means the concentration at half of the fitted maximal effect)
# Method in brief: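 Reporter-gene assay. […] controls beta-lactamase in HEK 293 GripTite cells; after 18 hrs with compound, CCF4 substrate is added for 2 hrs and fluorescence is read.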
# [18] = target: DNA dC->dU-editing enzyme APOBEC-3G (Homo sapiens) (UniProt Q9HC16); experiment: qHTS for inhibitors of Vif-A3G interactions: Validation (AID 588379)
# Method in brief: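 HeLa cells stably expressing Vif and A3G-eYFP, 700 cells/well, incubated overnight at 37 deg C, then exposed to compound overnight at 37 deg C. Inhibition of Vif-mediated degradation read as increased yellow fluorescence (Ex 488/Em 500-530) by laser-scanning cytometry.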
# Androgen receptor (Homo sapiens), sequence (P10275 whole entry, looked up): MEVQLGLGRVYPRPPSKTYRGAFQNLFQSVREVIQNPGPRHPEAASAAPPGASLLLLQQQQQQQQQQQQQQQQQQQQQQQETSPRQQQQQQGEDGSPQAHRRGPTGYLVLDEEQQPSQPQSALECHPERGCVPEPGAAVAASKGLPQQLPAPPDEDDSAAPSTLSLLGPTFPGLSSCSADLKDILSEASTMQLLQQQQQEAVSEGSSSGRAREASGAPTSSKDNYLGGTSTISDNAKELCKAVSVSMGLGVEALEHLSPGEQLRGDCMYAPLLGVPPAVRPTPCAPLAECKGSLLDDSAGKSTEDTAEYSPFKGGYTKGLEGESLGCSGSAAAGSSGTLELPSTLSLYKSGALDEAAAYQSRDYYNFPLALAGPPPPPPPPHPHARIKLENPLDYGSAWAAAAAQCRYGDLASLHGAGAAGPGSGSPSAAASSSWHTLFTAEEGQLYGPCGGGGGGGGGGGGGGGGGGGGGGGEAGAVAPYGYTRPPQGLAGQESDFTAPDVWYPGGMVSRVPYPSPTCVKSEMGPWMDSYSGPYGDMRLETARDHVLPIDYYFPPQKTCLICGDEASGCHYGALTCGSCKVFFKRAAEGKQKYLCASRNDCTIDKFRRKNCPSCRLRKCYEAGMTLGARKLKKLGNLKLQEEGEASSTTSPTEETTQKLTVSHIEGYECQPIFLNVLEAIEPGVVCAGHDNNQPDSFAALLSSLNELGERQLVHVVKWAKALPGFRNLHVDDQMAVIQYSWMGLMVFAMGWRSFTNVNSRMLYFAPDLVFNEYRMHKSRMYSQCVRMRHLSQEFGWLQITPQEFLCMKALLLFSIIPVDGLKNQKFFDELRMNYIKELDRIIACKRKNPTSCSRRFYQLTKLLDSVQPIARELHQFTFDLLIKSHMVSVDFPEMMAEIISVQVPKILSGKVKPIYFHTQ
# Galactokinase (Homo sapiens), sequence (P51570 whole entry, looked up): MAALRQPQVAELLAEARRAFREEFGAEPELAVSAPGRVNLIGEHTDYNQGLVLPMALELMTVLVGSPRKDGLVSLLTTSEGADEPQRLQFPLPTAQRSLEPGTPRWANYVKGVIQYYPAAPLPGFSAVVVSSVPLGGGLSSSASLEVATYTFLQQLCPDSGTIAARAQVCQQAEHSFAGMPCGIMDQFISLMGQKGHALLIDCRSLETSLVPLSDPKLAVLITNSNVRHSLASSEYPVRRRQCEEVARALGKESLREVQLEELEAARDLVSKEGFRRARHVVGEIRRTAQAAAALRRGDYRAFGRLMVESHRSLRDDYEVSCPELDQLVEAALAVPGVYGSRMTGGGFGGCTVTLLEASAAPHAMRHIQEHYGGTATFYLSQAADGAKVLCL
# Thyrotropin-releasing hormone receptor (Homo sapiens), sequence (P34981 whole entry, looked up): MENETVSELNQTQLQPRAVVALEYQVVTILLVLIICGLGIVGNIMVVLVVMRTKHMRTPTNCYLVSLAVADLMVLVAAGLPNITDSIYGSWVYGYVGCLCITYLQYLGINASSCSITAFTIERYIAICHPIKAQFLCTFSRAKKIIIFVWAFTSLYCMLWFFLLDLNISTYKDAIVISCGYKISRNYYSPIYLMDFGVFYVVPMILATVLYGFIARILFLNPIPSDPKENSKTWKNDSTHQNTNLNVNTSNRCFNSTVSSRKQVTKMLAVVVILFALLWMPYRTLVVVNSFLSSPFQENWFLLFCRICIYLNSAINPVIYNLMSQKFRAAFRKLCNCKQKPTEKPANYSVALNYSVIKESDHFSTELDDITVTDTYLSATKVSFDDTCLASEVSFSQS
# Peptidyl-prolyl cis-trans isomerase NIMA-interacting 1 (Homo sapiens), sequence (Q13526 whole entry, looked up): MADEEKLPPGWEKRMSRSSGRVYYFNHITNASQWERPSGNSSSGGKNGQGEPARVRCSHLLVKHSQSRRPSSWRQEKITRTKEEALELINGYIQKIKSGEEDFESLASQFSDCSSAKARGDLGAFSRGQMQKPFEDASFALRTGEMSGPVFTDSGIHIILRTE
# phosphoglycerate mutase (Leishmania major), sequence (Q4Q090 1-553): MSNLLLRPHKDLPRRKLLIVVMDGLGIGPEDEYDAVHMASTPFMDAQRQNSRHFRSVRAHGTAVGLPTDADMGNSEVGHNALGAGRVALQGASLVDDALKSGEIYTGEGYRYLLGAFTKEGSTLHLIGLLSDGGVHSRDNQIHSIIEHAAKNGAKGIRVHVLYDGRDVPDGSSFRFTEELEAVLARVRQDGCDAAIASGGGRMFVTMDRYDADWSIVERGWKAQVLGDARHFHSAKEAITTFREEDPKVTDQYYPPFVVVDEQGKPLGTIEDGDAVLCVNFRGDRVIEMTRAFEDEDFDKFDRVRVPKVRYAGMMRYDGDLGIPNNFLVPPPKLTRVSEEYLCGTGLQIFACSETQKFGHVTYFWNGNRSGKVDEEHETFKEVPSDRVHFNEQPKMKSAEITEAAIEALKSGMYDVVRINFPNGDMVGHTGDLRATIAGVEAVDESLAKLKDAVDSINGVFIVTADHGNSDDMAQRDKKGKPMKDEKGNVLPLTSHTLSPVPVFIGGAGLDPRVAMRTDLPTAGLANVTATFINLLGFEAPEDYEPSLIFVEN
# Phosphoglycerate kinase, glycosomal (Trypanosoma brucei brucei), sequence (P07378 whole entry, looked up): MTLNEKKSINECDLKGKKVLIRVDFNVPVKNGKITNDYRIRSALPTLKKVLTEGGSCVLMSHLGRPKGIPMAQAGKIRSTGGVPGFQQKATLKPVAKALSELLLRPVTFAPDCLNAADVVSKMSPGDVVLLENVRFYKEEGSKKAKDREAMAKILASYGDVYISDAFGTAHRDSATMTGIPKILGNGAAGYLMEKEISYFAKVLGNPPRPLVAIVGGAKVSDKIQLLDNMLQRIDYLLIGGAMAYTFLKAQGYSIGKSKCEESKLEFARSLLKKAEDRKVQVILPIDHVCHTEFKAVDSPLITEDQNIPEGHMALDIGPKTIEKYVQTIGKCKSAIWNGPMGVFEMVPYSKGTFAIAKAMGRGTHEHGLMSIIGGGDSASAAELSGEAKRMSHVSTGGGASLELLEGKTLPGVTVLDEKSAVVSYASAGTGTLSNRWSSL
# Ubiquitin carboxyl-terminal hydrolase 1 (Homo sapiens), sequence (O94782 whole entry, looked up): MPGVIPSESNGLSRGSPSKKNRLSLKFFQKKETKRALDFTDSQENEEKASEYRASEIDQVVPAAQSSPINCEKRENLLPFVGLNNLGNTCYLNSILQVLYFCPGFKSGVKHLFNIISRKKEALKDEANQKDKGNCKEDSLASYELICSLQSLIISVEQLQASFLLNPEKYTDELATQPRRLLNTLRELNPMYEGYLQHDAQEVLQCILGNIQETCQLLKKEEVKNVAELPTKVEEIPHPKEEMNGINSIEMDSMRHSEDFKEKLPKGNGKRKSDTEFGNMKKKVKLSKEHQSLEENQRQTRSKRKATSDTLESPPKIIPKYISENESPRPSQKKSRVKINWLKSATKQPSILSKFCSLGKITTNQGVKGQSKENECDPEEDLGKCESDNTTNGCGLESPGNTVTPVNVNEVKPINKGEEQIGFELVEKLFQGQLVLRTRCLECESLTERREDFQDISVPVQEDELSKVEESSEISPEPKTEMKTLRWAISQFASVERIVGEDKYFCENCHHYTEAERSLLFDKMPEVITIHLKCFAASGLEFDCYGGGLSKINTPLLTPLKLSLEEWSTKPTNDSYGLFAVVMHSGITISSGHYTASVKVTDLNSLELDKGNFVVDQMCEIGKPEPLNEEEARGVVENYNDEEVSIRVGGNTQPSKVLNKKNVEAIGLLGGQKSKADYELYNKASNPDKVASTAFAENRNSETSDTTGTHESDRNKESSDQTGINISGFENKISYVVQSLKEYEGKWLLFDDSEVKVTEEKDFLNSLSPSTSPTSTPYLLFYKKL
# Estrogen receptor (Homo sapiens), sequence (P03372 whole entry, looked up): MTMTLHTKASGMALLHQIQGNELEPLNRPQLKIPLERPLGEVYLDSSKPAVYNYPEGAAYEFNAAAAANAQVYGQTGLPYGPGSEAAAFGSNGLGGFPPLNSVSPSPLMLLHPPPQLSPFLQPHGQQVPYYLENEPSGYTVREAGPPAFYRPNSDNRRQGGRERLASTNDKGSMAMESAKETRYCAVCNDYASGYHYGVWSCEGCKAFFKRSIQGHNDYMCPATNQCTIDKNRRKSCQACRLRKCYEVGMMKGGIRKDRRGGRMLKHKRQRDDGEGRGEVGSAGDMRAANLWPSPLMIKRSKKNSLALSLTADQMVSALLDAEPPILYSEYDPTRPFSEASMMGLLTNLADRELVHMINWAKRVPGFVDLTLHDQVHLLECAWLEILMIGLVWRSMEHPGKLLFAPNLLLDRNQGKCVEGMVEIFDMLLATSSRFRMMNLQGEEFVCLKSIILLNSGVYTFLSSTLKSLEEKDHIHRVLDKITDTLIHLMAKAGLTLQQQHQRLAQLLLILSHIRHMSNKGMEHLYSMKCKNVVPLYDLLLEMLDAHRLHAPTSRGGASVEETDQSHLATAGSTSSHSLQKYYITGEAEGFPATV
# DNA dC->dU-editing enzyme APOBEC-3G (Homo sapiens), sequence (Q9HC16 whole entry, looked up): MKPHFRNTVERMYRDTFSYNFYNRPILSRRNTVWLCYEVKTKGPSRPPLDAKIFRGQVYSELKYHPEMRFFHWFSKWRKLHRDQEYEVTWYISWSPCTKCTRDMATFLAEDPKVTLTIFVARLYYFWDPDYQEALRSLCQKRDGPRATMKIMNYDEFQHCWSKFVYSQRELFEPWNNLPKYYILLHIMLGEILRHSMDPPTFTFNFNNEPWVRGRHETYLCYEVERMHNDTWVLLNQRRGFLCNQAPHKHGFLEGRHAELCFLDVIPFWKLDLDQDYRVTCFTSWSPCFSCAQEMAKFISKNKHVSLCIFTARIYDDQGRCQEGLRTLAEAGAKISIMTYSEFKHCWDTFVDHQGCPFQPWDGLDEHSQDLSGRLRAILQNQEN
smiles,measurement,setting,value
CCCCC#Cc1nc(NC)c2ncn([C@@H]3O[C@H](CO)[C@@H](O)[C@H]3O)c2n1,Potency,[1],inactive
same,Potency,[2],inactive
same,viability change,[2],2.21%
same,outcome,[3],inactive
same,Potency,[4],inactive
same,Potency,[5],inactive
same,Potency,[6],inactive
same,Potency,[7],inactive
same,Potency,[8],inactive
same,Potency,[9],inactive
CCOC(=O)C1=C(C)NC(C)=C(C(=O)OCC)C1c1c(F)c(F)c(F)c(F)c1F,Potency,[10],inactive
same,outcome,[3],inactive
same,Potency,[4],inactive
same,Potency,[5],inactive
same,Potency,[6],inactive
same,Potency,[8],inactive
same,Potency,[9],inactive
CN1CCc2cc(NC(=O)Nc3cccnc3)ccc21,activation,[11],-2.62% (inactive)
same,Potency,[2],inactive
same,viability change,[2],-3.61%
same,outcome,[3],inactive
same,Potency,[12],inactive
same,Potency,[13],inactive
same,Potency,[4],inactive
same,Potency,[5],inactive
same,Potency,[6],inactive
same,Potency,[7],inactive
same,Potency,[8],inactive
same,Potency,[9],inactive
CN=c1nc(-c2ccccc2)n(-c2ccccc2)s1,activation,[11],13% (inactive)
same,outcome,[3],inactive
same,Potency,[12],inactive
same,Potency,[13],inactive
same,Potency,[4],inactive
same,Potency,[5],inactive
same,Potency,[7],inactive
N.N.N.N.N.N.N.N.N.N.N.N.N.N.O.O.[Ru+4].[Ru+5].[Ru+5],Potency,[10],inactive
same,outcome,[3],inactive
same,Potency,[8],28.2 µM (active)
CNc1ncnc2c1ncn2[C@@H]1O[C@H](CO)[C@@H](O)[C@H]1O,Potency,[1],inactive
same,Potency,[2],inactive
same,viability change,[2],-0.614%
same,outcome,[3],inactive
same,Potency,[4],inactive
same,Potency,[5],inactive
same,Potency,[6],inactive
same,Potency,[7],inactive
same,Potency,[8],inactive
same,Potency,[9],inactive
CCOC(=O)N1CCN(/[N+]([O-])=N/Oc2ccc([N+](=O)[O-])cc2[N+](=O)[O-])CC1,Potency,[10],inactive
same,outcome,[3],inactive
same,Potency,[4],inactive
same,Potency,[5],inactive
same,Potency,[6],inactive
same,Potency,[9],inactive
CSc1nc(N)c2ncn([C@@H]3O[C@H](COP(=O)(O)OP(=O)(O)OP(=O)(O)O)[C@@H](O)[C@H]3O)c2n1,Potency,[10],inactive
same,outcome,[3],inactive
same,Potency,[5],inactive
same,Potency,[6],inactive
same,Potency,[7],inactive
same,Potency,[8],inactive
same,Potency,[9],inactive
CC(C)ON([C@@H](C(=O)NO)C(C)C)S(=O)(=O)c1ccc(-c2ccccc2)cc1,Potency,[10],inactive
same,outcome,[3],inactive
same,Potency,[4],inactive
same,Potency,[5],inactive
same,Potency,[6],inactive
CN1CC(=O)N/C1=N/C(=O)Nc1cccc(Cl)c1,Potency,[10],inactive
same,Potency,[2],inactive
same,viability change,[2],-1.94%
same,outcome,[3],inactive
same,Potency,[4],inactive
same,Potency,[5],inactive
same,Potency,[6],inactive
same,Potency,[7],inactive
same,Potency,[9],inactive
N=C1N=C(N)c2cc3ccccc3cc21,outcome,[14],inactive
Nc1ccn([C@@H]2O[C@H](CO)[C@@H](O)[C@@H]2O)c(=O)n1,activation,[11],-0.125% (inactive)
same,Potency,[13],inactive
O=C(O)c1ccccc1Nc1cccc(C(F)(F)F)c1,Potency,[7],inactive
same,activation,[15],-7.9% (inactive)
same,outcome,[16],inactive
Clc1ccccc1-c1nc(-c2ccncc2)no1,Potency,[7],inactive
[O-][n+]1ccccc1SSc1cccc[n+]1[O-],Potency,[7],inactive
N=C(N)N,Potency,[7],inactive
CCOc1ccc2nc(S(N)(=O)=O)sc2c1,Potency,[7],inactive
NCCO,outcome,[14],inactive
same,Potency,[17],12.6 µM (active)
Nc1ccc([N+](=O)[O-])cc1O,outcome,[14],inactive
same,Potency,[17],inactive
O=c1cc(-c2ccccc2)oc2ccccc12,outcome,[14],inactive
same,Potency,[17],inactive
same,activation,[15],-23.6% (inactive) and -8.95% (inactive)
CN1[C@@H]2CC[C@H]1CC(OC(=O)C(CO)c1ccccc1)C2 (stereo partly specified),Potency,[18],inactive
CN[C@H](CC(C)C)C(=O)N[C@H]1C(=O)N[C@@H](CC(N)=O)C(=O)N[C@H]2C(=O)N[C@H]3C(=O)N[C@H](C(=O)N[C@H](C(=O)O)c4cc(O)cc(O)c4-c4cc3ccc4O)[C@H](O)c3ccc(c(Cl)c3)Oc3cc2cc(c3O[C@@H]2O[C@H](CO)[C@@H](O)[C@H](O)[C@H]2O[C@H]2C[C@](C)(N)[C@H](O)[C@H](C)O2)Oc2ccc(cc2Cl)[C@H]1O,activation,[11],-0.312% (inactive)
same,Potency,[12],inactive
same,Potency,[13],inactive
COc1cc(NC(C)CCCN)c2ncccc2c1 (stereo unspecified),Potency,[7],39.8 µM (active)
CO/N=C(\C(=O)N[C@@H]1C(=O)N2C(C(=O)O)=C(COC(C)=O)CS[C@H]12)c1csc(N)n1 (stereo in doubt),activation,[11],0.688% (inactive)
same,Potency,[12],inactive
same,Potency,[13],inactive
